PubChem BioAssay (NCATS)
Inconclusive results are not listed. The source made the active and inactive calls. Unless noted, calls come from the whole dose curve.

Experiments:
[1] = qHTS for Inhibitors of the Functional Ribonucleoprotein Complex (vRNP) of Lassa (LASV) Arenavirus: LASV Primary Screen - GLuc reporter signal (AID 1347082; calls by dose curve; tested in HEK293 reporter line; note: nearly all actives have a fitted effect of over 60% in size)
[2] = qHTS for Inhibitors of the Functional Ribonucleoprotein Complex (vRNP) of Lassa (LASV) Arenavirus: Viability assay - alamar blue signal for LASV Primary Screen (AID 1347083; calls by dose curve; tested in HEK293 reporter line; note: nearly all actives have a fitted effect of over 80% in size)
[3] = qHTS for Inhibitors of the Functional Ribonucleoprotein Complex (vRNP) of Lymphocytic Choriomeningitis Arenaviruses (LCMV): Viability assay - alamar blue signal for LCMV Primary Screen (AID 1347085; calls by dose curve; tested in HEK293 reporter line; note: nearly all actives have a fitted effect of over 80% in size)
[4] = molecular target: Nucleoprotein (Lymphocytic choriomeningitis virus (strain Armstrong)) (UniProt P09992); assay: qHTS for Inhibitors of the Functional Ribonucleoprotein Complex (vRNP) of Lymphocytic Choriomeningitis Arenaviruses (LCMV): LCMV Primary Screen - GLuc reporter signal (AID 1347086); note: nearly all actives have a fitted effect of over 70% in size

Measured: Potency
Note: series mostly up to about 57 µM.

Sequence of Nucleoprotein (Lymphocytic choriomeningitis virus (strain Armstrong)) (P09992 whole entry, looked up): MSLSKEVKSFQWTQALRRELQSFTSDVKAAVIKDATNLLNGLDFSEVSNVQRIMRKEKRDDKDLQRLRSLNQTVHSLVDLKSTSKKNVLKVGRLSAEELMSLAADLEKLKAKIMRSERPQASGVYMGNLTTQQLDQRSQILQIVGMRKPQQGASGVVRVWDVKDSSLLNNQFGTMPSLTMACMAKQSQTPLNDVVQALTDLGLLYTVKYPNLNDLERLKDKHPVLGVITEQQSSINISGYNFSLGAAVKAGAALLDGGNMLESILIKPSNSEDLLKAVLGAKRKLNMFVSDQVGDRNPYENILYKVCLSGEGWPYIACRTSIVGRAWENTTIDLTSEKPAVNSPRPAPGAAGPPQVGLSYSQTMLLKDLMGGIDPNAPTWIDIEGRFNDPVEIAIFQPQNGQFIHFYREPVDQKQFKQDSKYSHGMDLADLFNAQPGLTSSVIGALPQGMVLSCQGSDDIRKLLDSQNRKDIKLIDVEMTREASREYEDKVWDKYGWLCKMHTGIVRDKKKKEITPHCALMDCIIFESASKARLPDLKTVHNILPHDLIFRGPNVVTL

CCN(CCO)CCCC(C)Nc1ccnc2cc(Cl)ccc12 (centres undefined)
inactive: [1] | [2] | [3] | [4]

CC1=C(C(=O)O)N2C(=O)[C@@H](NC(=O)[C@H](N)c3ccccc3)[C@H]2SC1
inactive: [1] | [2] | [3] | [4]

C[C@@H]1CC(=O)NN=C1c1ccc(NN=C(C#N)C#N)cc1
inactive: [1] | [2] | [3] | [4]

NS(=O)(=O)c1cc2c(cc1C(F)(F)F)NCNS2(=O)=O
inactive: [1] | [2] | [3] | [4]

CCC(C)n1ncn(-c2ccc(N3CCN(c4ccc(OC[C@H]5CO[C@](Cn6cncn6)(c6ccc(Cl)cc6Cl)O5)cc4)CC3)cc2)c1=O (some centres undefined)
inactive: [1] | [2] | [3] | [4]

COc1cc2c(N3CCN(C(=O)Nc4ccc(OC(C)C)cc4)CC3)ncnc2cc1OCCCN1CCCCC1
inactive: [1] | [2] | [3] | [4]

Cc1[nH]c(=O)c(C#N)cc1-c1ccncc1
inactive: [1] | [2] | [3] | [4]

O=NN(CCCl)C(=O)NC1CCCCC1
inactive: [1] | [2] | [3] | [4]

COc1cc2c(cc1OC)C(=O)C(CC1CCN(Cc3ccccc3)CC1)C2 (centres undefined)
inactive: [1] | [2] | [3] | [4]

CC1(C)S[C@@H]2[C@H](NC(=O)Cc3ccccc3)C(=O)N2[C@H]1C(=O)O (tested in a mixture with another compound)
inactive: [1] | [2] | [3] | [4]

CO/N=C(\C(=O)N[C@@H]1C(=O)N2C(C(=O)O)=C(CSc3nc(=O)c(O)nn3C)CS[C@H]12)c1csc(N)n1
inactive: [1] | [2] | [3] | [4]
